Compound activity (PubChem BioAssay)
Shown are actives, neighbours in structure and some others; about 6.6% of the full set was active somewhere.
GRIN3A LBD mod: binders of NR3A ligand-binding domain, primary screen, biophysical, differential scanning fluorimetry, uHTS; Glutamate receptor ionotropic, NMDA 3A (GRIN3A) ligand-binding domain; NR3A LBD differential scanning fluorimetry, Tm shift; 0% = protein alone, 100% = glycine-bound protein; Tm shift relative to glycine control, % at 25 µM; 2.5% of 340,000 active; AID 1259313, 2017;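 active = melting temperature shift of at least 10% of the positive control shift, at one fixed dose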
Gli-Sufu antag: Gli-Sufu pathway antagonists, primary screen, luciferase luminescence, Sufu-KO-LIGHT cells, uHTS. Sufu-KO-LIGHT fibroblasts, Gli luciferase reporter luminescence. inhibition, % at 5 µM. 0.74% of 340,000 active;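 active = inhibition above about 55%, limit read from the data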
CSC inhib: cancer stem cell viability inhibitors, primary screen, luminescence; AID 2717, 2010; cancer stem cell-like cells viability; 1.1% of 300,000 active; inhibition, % at 7.5 µM; in the data active = inhibition above about 75%; inconclusive = no clear call, values can overlap the other calls; tested in HMLE shEcad cells
Mdm2 MdmX PPI: inhibitors of human Mdm2-MdmX association, primary screen, cell-based, luminescence, split luciferase, SaOS-2, uHTS | 3% of 330,000 active | inhibition, % at 8 µM | SaOS-2 split-luciferase Mdm2/MdmX complementation | Protein Mdm4 (Homo sapiens) + E3 ubiquitin-protein ligase Mdm2 (Homo sapiens), …;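 active = inhibition of at least 50% at 8 µM in the primary screen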
Target sequence (O15151 whole entry, looked up): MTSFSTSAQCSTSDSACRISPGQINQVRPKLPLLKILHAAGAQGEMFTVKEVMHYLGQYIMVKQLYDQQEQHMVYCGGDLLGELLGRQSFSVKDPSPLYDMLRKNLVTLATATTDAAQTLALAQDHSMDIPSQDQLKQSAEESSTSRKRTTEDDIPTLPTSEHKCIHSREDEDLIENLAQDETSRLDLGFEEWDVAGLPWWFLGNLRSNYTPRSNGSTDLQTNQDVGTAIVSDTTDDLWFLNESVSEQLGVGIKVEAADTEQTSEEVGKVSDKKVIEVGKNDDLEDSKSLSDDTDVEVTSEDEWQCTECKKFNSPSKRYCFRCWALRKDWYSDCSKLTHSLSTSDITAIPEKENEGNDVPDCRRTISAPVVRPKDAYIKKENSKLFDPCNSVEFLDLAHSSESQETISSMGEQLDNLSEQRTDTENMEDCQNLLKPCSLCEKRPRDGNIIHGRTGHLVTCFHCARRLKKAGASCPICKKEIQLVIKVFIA
Target sequence (Q00987 whole entry, looked up): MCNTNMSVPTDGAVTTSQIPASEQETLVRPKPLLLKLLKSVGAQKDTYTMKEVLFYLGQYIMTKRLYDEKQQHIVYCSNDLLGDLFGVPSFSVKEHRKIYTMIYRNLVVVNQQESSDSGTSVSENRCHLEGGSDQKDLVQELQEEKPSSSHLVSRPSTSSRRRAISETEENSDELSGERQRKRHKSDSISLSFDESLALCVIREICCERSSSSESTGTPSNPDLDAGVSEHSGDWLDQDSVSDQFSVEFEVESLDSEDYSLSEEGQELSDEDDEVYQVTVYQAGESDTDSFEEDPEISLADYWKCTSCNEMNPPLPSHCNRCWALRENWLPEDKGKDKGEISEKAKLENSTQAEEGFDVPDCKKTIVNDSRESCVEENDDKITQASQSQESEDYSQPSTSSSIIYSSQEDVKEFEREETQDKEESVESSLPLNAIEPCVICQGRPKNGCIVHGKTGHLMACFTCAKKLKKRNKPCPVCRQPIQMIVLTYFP
MPTP block: mitochondrial permeability transition pore inhibitors, primary screen, biochemical, isolated mouse mitochondria, absorbance; Ca2+ swelling absorbance, 30 min; inhibition, % at 10 µM; 1.4% of 360,000 active;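 active = inhibition of 50% or more, scaled per plate between neutral and stimulator controls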
Beta cell apopt: inhibitors of cytokine-induced beta cell apoptosis, primary screen, luminescence | INS-1E cytokine-induced death, ATP luminescence, 48 h; percent of positive-control rescue, neutral wells zero | protection from apoptosis, % (concentration not given with the values) | 0.8% of 300,000 active;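 active = Every replicate reaches about 75%, or at least half do and their mean reaches it too, limit read from the data; inconclusive = At least half of replicates reach the limit but their mean does not; inactive = Under half of replicates reach the limit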;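 also: higher means more ATP so stronger rescue from cytokine killing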
Mdm2 MdmX conf: Mdm2-MdmX complex disruptors, retested hits, confirmation, luminescence, single concentration; AID 489028, 2010; 55% of 10,000 active; Mdm2-MdmX binding, luminescent assay; shares compounds with Mdm2 MdmX PPI; inhibition, % at 8 µM; in the data active = inhibition above about 40%
Full FLuc ctr: full-length luciferase signal inhibition, confirmation, counter-screen for Mdm2/MdmX interaction inhibitor project, cell-based, single concentration, SaOS-2; shares compounds with Mdm2 MdmX PPI; SaOS-2 full-length luciferase counterscreen, luminescence; inhibition, % at 8 µM; 77% of 6,200 active; AID 504607, 2011;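 active = mean inhibition at 8 µM reaching about 37%, which flags the compound as non-specific, limit read from the data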;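 also: p53-null SaOS-2 cells with luciferase driven by a doxycycline-inducible promoter; compound on cells about two nights before reading with doxycycline added after day one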
Each line names hits and unclear results; the compound was inactive in the other large screens (follow-up assays come after a bar, where shown).

CC(=O)C(C(c1ccccc1)c1c[nH]c2ccccc12)[N+](=O)[O-] (stereo not given)	Mdm2 MdmX PPI 53 | Mdm2 MdmX conf 61 | Full FLuc ctr 57
CCNS(=O)(=O)c1cc(OC)c(Cl)cc1OC	none
COc1ccc2c(c1)O[C@H](c1ccc3c(c1)OCO3)[C@@H](OC(=O)N[C@H](C)C1CCCCC1)C2=O	Mdm2 MdmX PPI 59 (no result: GRIN3A LBD mod, Gli-Sufu antag, MPTP block) | Mdm2 MdmX conf inactive
COc1ccc(Cc2nnc(N/N=C/c3ccc(O)cc3O)[nH]c2=O)cc1OC	CSC inhib 91, Mdm2 MdmX PPI 56 | Mdm2 MdmX conf 44 | Full FLuc ctr 50
Cc1c(Cl)cccc1N/C(SCC(=O)N1CCCCCC1)=C(/C#N)c1nc2ccccc2s1	Mdm2 MdmX PPI 91 | Mdm2 MdmX conf 66 | Full FLuc ctr inactive
CS(=O)(=O)N(CC(=O)Nc1ccccc1C(=O)N1CCOCC1)c1ccccc1	none (no result: CSC inhib)
COc1cc(OC)cc(C(=O)NNC(=O)c2ccc3ccccc3n2)c1	Mdm2 MdmX PPI 55 (no result: CSC inhib, Beta cell apopt) | Mdm2 MdmX conf 69 | Full FLuc ctr 46
O=C(NCC1CCCO1)c1ccccc1NS(=O)(=O)c1ccc(Br)s1 (stereo not given)	none (no result: CSC inhib, Mdm2 MdmX PPI, Beta cell apopt)
COc1ccc(-c2nn(C)c(=O)c3ccccc23)cc1NS(C)(=O)=O	Mdm2 MdmX PPI 68.2 | Mdm2 MdmX conf inactive
Cc1[nH]c(C)c2c(=O)[nH]ncc12	none
CC1CCN(C(=O)CN2C(=O)c3ccccc3S2(=O)=O)CC1	Mdm2 MdmX PPI 53.6 (no result: Beta cell apopt) | Mdm2 MdmX conf inactive
O=C(CC12CC3CC(CC(C3)C1)C2)NCC(c1ccc(F)cc1)N1CCOCC1 (stereo not given)	none (no result: CSC inhib)
Cc1ccc(S(=O)(=O)NC(=O)C2(C)CCN2C(=O)c2ccccc2)nc1 (stereo not given)	none (no result: GRIN3A LBD mod, Gli-Sufu antag, CSC inhib, Mdm2 MdmX PPI, Beta cell apopt)
CN(C(=O)c1ccc(NC(=O)Cc2ccc(NC(=O)C3CCCN(C(=O)CCc4ccccc4)C3)cc2)cc1)C1CCCC1 (stereo not given)	none (no result: CSC inhib, Mdm2 MdmX PPI, Beta cell apopt)
CCCNC(=O)C(Cc1ccc(I)cc1)NC(=O)c1ccc(C#N)cc1 (stereo not given)	none
Cc1cc(C)cc(SCc2noc(C(=O)NCCN(C)C)c2C(=O)NCCN(C)C)c1	Mdm2 MdmX PPI 89 | Mdm2 MdmX conf 47 | Full FLuc ctr 49
COc1cc2nc(SCC(=O)c3ccc(Br)cc3)n3nc(C)nc3c2cc1OC	Mdm2 MdmX PPI 65 | Mdm2 MdmX conf inactive
CC(=O)Nc1ccc(N2Cc3ccccc3C2)cc1	none (no result: Beta cell apopt)
O=C1CC(c2ccco2)Cc2c1cnn2-c1nc2ccccc2s1 (stereo not given)	Mdm2 MdmX PPI 50.4 | Mdm2 MdmX conf inactive
COc1cc(C(=O)Nc2ccc3c(c2)CCN3C(C)=O)cc(OC)c1OC	Mdm2 MdmX PPI 59 (no result: Gli-Sufu antag) | Mdm2 MdmX conf 59 | Full FLuc ctr 62
O=C(NCc1ccccc1)C(=O)Nc1nc(C23CC4CC(CC(C4)C2)C3)cs1	none
COc1cccc(C(=O)O/N=C(\N)c2ccc(C)cc2)c1	none
CCCCCc1cc(=O)oc2c(C(CCN3CCCC(C)C3)c3ccc(OC)cc3)c(OC)cc(OC)c12 (stereo not given)	CSC inhib 102, Mdm2 MdmX PPI 86, Beta cell apopt 109 | Mdm2 MdmX conf 42 | Full FLuc ctr 50
COc1cc(-c2noc(C)c2C#CC2(O)CCCCC2)cc(OC)c1OC	Mdm2 MdmX PPI 61.3 | Mdm2 MdmX conf 43.4 | Full FLuc ctr 83.8
O=C(CCl)c1cc2c3c(c1)CC(=O)N3CCC2	Mdm2 MdmX PPI 77 (no result: Beta cell apopt) | Mdm2 MdmX conf 56 | Full FLuc ctr inactive
